According to the supplement of paper PMC10849652:
Targets with a hit are over-represented here; the source holds about 7,900 in all. About 0.6% of all pairs of compound and target were hits.

compound: C1=CC2=NC=CN=C2C=C1/C=C/3\C(=O)NC(=O)S3; assay: log2 fold change, soluble protein after heating vs DMSO (PISA); higher = thermal stabilisation; K562 cells, 10 uM, 30 min; active = over 0.2 and 3.5 SD of the protein, either way, in both replicates (recomputed)
In short: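 Aliquots of K562 cells (2×10^6 cells/mL) treated with 10 μM compound for 30 min were heated for 3 min over 48°C-58°C. After pooling and extraction in PBS with 0.5% NP-40 at 4°C, soluble protein from a 21,000xg, 90 min spin was quantified by TMTpro 16plex LC-MS/MS with channel sums equalised. Thermal stability is expressed against control samples, from duplicates, as a log2 fold change.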

UniProt P28070, sequence (P28070 whole entry, looked up): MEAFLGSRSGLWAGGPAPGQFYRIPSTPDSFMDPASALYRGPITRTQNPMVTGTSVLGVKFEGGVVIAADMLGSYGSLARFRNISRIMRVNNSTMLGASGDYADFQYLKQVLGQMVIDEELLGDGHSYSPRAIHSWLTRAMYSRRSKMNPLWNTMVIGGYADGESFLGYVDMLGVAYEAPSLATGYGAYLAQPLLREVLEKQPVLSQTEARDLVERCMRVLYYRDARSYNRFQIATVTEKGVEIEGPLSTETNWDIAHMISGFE
UniProt Q86T03, sequence (Q86T03 whole entry, looked up): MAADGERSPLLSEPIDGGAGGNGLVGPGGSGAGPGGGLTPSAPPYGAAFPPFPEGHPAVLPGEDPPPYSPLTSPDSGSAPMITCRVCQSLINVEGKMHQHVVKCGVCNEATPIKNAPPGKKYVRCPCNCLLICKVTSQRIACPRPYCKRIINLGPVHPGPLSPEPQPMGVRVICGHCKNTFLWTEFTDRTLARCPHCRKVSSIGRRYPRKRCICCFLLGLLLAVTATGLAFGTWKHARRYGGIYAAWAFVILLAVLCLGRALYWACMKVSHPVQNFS
UniProt P49585, sequence (P49585 whole entry, looked up): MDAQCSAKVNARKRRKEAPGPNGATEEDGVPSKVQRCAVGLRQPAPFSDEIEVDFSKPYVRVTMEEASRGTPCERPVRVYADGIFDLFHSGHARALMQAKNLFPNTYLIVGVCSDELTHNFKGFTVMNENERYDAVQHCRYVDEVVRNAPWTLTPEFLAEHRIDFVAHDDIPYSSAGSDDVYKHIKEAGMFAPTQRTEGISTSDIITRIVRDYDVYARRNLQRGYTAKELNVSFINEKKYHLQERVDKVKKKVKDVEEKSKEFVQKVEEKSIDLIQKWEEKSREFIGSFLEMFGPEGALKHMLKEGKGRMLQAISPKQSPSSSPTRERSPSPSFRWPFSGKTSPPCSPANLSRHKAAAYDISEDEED
UniProt Q8N165, sequence (Q8N165 whole entry, looked up): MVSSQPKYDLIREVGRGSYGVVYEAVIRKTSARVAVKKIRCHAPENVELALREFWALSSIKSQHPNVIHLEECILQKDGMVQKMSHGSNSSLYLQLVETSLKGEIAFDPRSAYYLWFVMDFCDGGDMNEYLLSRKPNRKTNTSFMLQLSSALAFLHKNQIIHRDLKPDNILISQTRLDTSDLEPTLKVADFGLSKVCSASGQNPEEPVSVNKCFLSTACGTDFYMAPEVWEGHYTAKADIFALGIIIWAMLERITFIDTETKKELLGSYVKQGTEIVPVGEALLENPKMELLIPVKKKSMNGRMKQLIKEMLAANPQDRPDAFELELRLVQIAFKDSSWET
UniProt Q86YH6, sequence (Q86YH6 whole entry, looked up): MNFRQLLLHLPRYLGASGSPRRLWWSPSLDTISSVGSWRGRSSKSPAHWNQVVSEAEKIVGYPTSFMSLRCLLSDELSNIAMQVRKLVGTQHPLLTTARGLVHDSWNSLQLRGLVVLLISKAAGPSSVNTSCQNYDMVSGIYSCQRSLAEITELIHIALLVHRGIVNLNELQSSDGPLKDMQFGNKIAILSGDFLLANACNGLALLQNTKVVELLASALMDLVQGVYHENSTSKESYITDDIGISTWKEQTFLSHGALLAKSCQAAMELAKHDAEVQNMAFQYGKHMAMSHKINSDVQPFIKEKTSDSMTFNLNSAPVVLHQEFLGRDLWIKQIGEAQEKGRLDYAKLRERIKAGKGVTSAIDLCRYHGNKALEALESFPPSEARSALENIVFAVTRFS
UniProt P53609, sequence (P53609 whole entry, looked up): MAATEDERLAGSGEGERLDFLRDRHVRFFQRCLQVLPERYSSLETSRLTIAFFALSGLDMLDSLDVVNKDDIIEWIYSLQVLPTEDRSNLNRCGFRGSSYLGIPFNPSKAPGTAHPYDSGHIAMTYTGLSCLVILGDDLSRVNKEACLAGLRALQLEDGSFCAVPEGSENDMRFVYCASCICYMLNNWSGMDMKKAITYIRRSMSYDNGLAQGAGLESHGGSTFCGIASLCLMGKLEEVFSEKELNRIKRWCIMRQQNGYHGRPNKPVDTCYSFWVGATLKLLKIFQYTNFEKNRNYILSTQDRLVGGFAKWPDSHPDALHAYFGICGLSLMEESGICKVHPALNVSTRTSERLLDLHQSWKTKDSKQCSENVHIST
UniProt Q7RTV0, sequence (Q7RTV0 whole entry, looked up): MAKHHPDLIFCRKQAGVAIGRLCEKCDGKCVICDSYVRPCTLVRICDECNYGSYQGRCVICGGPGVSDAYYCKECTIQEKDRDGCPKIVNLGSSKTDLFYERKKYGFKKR
UniProt Q9UMR5, sequence (Q9UMR5 whole entry, looked up): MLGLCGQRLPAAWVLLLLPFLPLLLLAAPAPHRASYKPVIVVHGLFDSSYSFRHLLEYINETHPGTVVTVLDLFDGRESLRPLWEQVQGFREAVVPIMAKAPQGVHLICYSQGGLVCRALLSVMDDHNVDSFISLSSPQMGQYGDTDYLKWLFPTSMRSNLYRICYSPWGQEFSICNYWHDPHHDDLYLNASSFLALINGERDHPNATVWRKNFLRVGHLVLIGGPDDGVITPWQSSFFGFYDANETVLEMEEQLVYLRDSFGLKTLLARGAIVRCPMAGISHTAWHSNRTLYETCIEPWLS
UniProt O60256, sequence (O60256 whole entry, looked up): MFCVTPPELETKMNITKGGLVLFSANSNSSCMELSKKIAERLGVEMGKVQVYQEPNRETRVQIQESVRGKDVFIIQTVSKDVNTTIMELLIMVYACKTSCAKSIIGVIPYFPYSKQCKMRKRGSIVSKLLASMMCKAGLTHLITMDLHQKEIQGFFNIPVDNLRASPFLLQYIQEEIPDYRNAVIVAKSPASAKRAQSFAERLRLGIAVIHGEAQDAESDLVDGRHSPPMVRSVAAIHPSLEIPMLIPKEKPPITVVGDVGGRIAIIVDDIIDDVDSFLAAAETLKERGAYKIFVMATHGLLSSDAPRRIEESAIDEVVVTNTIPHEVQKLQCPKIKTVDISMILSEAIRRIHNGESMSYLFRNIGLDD
UniProt P28340, sequence (P28340 whole entry, looked up): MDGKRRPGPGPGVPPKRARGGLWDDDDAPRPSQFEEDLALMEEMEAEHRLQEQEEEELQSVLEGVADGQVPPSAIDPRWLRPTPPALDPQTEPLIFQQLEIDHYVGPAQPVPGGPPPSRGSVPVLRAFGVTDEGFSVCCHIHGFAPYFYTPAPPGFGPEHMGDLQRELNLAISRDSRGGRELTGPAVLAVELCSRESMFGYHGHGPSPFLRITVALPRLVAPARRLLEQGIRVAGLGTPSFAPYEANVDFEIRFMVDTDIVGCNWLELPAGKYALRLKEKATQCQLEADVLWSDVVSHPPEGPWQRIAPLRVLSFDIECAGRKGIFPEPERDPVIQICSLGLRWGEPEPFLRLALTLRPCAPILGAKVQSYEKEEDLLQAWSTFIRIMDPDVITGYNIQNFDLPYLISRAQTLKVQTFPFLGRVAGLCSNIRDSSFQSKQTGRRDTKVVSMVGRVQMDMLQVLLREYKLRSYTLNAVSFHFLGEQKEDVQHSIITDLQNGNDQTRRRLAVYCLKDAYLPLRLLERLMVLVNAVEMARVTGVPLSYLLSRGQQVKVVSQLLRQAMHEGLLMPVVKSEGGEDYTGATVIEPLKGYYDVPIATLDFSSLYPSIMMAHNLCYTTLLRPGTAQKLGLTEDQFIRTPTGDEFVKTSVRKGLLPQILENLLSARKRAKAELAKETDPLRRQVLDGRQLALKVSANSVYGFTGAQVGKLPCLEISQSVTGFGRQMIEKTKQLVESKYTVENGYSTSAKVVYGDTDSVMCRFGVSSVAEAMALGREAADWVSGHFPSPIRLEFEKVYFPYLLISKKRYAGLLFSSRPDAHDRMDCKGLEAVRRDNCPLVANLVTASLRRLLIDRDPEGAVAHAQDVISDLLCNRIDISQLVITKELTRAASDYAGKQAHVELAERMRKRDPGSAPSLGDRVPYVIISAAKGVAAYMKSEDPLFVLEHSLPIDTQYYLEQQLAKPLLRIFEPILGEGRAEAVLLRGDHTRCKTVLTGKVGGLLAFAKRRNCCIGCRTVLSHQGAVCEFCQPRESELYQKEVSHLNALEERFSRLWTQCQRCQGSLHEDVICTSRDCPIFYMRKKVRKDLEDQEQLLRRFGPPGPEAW
UniProt Q86TP1, sequence (Q86TP1 whole entry, looked up): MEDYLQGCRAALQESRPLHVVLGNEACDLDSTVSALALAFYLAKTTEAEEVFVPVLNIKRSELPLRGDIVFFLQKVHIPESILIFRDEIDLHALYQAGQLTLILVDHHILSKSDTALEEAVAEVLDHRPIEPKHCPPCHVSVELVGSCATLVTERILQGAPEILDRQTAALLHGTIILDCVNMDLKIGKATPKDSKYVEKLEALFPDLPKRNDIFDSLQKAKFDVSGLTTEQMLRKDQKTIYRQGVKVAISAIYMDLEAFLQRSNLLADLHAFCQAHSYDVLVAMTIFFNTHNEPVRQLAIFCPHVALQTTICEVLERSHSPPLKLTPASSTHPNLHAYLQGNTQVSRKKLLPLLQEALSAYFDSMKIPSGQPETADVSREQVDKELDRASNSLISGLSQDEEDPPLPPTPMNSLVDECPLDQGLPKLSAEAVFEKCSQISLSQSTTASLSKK
UniProt Q9BRP1, sequence (Q9BRP1 whole entry, looked up): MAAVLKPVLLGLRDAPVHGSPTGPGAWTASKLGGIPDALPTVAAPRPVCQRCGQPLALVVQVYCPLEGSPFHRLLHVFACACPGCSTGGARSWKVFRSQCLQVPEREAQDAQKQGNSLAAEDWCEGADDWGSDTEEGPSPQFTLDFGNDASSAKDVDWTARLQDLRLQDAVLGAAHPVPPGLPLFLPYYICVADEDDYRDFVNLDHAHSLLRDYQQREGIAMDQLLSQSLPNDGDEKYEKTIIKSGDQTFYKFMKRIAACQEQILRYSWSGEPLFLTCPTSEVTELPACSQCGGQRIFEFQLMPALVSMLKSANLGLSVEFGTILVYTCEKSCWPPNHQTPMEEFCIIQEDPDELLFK
UniProt Q9Y244, sequence (Q9Y244 whole entry, looked up): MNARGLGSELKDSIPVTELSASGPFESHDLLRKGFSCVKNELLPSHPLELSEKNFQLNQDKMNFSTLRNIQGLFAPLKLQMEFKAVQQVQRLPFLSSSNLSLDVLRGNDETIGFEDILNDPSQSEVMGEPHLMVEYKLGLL

log2 fold change, inactive:
PHF5A (UniProt Q7RTV0) 0.017
PRKAR2A (UniProt P13861) -0.005
PRUNE1 (UniProt Q86TP1) -0.016
POMP (UniProt Q9Y244) 0.086
PPT2 isoform 3 (UniProt Q9UMR5) -0.02
PIP4P1 isoform 2 (UniProt Q86T03) 0.068
POLD1 (UniProt P28340) -0.024
PGGT1B (UniProt P53609) -0.002
PPP1R14A (UniProt Q96A00) -0.001
PRMT3 (UniProt O60678) 0.011
PEX11B (UniProt O96011) 0.087
PCYT1A (UniProt P49585) 0.054
PISD (UniProt Q9UG56) 0.023
PSMD5 (UniProt Q16401) 0.027
PRPF40A (UniProt O75400) 0.007
PDIK1L (UniProt Q8N165) 0.115
PMPCA (UniProt Q10713) -0.014
PDCD2L (UniProt Q9BRP1) -0.03
PSMC6 (UniProt P62333) -0.037
PRKAB1 (UniProt Q9Y478) 0.024
PDSS2 (UniProt Q86YH6) -0.025
POLA1 (UniProt P09884) 0
PGM3 isoform 4 (UniProt O95394) 0.001
PSMD3 (UniProt O43242) -0.028
PARL (UniProt Q9H300) 0.044
PEX13 (UniProt Q92968) 0.073
PURA (UniProt Q00577) 0.013
PSMB4 (UniProt P28070) -0.035
PIK3CB (UniProt P42338) 0.09
PPP2R5C isoform 4 (UniProt Q13362) -0.004
PUF60 (UniProt Q9UHX1) -0.026
PRKACA (UniProt P17612) 0.042
PRPSAP2 (UniProt O60256) 0.017
PHKA2 (UniProt P46019) 0.041
PTPN12 (UniProt Q05209) 0.101
RAB11FIP1 (UniProt Q6WKZ4) -0.004
